Screens from PubChem.
IL1B secr inh: inflammasome signaling inhibition, IL-1 beta readout. THP-1 LPS/ATP IL-1B secretion, AlphaLISA, 16 h; stronger effect = lower value. activity change, % at 57.5 µM. 360,000 tested, 4.7% active. AID 743279; in the data active = activity change below about -50%; inconclusive = mostly about -30% to -49%
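THP-1 cells pretreated 1 hr with compounds (up to 57.5 uM final), then stimulated with LPS (250 ng/mL final) plus ATP (1.25 mM final); secreted IL-1B measured by AlphaLISA after 16 hr, decreased signal indicating inhibition.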
TDP1 cell CPT: growth inhibition of DT40 Tdp1-/-;hTDP1 cells with camptothecin (screen for TDP1 inhibitors); AID 686979; 420,000 tested, 12% active; Potency, µM (highest dose often 46.2 µM), for the others: top-dose activity change, negative = growth inhibition, actives largely listed as inhibitors; chicken DT40 Tdp1-/-;hTDP1 cells + 20 nM CPT, ATP luminescence, 48 h; also: potency is read from the fitted curve at half-maximal effect; nearly all actives have a fitted effect of over 55% in size
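Chicken DT40 Tdp1-/- cells complemented with human TDP1, 400 cells/well, exposed to compounds plus 20 nM camptothecin for at least 48 h at 37 C; viability read as ATP content by CellTiter-Glo luminescence.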
CtBP-E1A inh: blocks the CtBP interaction with E1A; activity change, % (test concentration not listed); AlphaScreen GST-E1A/His-CtBP binding, 1536-well; stronger effect = lower value; 340,000 tested, 0.49% active; AID 651724; in the data active = activity change below about -65%; inconclusive = mostly about -30% to -63%
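AlphaScreen with 125 nM GST-E1A and 125 nM His-CtBP (5X stocks) in Tris pH 8.0, 300 mM NaCl, BSA, Tween 20, TCEP. Compounds preincubated 2 h at 37 deg C, then glutathione donor/nickel acceptor beads added for 1 h at 37 deg C in dark.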
DT40 TDP1 no CPT: qHTS for Inhibitors of human tyrosyl-DNA phosphodiesterase 1 (TDP1): qHTS in cells in absence of CPT; DT40 Tdp1-/- hTDP1 cells, no CPT, ATP luminescence, 48 h; Potency, µM (titrated, usually from 46.2 µM), inactives show at the highest dose activity change, negative = growth inhibition, usual class: inhibitors; 420,000 tested, 15% active; also: potency is read from the fitted curve at half-maximal effect; nearly all actives have a fitted effect of over 55% in size
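No-CPT arm: Tdp1-/-;hTDP1 DT40 cells (400/well) plus compounds, incubated ≥48 hr at 37 °C. Readout CellTiter-Glo luminescence.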
Six1-Eya2 inh: inhibitors of human Six1/Eya2 interaction. activity change, % (test concentration not listed). AlphaScreen GST-Six1/His-Eya2 binding, biochemical; stronger effect = lower value. Q15475+O00167. 360,000 tested, 0.56% active; in the data active = activity change below about -65%; inconclusive = mostly about -30% to -63%
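Homogeneous AlphaScreen proximity assay pairing GST-Six1 with His-tagged Eya2 (added as 5X mix: 250 nM and 500 nM) in 50 mM Tris pH 8.0, 300 mM NaCl, 1 mM TCEP. Glutathione donor and nickel acceptor beads; 1 h, 37 °C, dark.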
TDP1 block: inhibitors of human tyrosyl-DNA phosphodiesterase TDP1; recombinant TDP1, AlphaScreen DNA substrate cleavage; Potency, µM (top dose mostly 130 µM), for inactives: at the top dose activity change, negative = inhibition, hits mostly inhibitors; 350,000 tested, 0.28% active; also: potency is read from the fitted curve at half-maximal effect; nearly all actives have a fitted effect of over 40% in size
Target sequence (Q9NUW8 whole entry, looked up): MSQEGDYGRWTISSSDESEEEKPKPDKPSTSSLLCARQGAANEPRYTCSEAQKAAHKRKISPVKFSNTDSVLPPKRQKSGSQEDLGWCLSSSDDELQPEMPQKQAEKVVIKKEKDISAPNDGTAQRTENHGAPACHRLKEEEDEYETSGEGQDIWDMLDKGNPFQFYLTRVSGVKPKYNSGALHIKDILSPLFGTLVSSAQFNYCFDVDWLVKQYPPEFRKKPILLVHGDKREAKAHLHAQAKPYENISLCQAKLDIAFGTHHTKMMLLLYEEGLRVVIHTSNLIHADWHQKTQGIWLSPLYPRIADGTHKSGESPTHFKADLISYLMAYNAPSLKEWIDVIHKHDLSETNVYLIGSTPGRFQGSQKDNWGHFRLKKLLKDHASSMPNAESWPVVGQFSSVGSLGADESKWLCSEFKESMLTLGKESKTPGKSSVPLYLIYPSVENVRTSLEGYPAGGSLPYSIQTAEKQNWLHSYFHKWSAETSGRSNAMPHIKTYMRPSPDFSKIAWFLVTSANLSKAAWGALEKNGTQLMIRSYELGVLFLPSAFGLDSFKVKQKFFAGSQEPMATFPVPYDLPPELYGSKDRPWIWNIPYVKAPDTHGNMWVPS
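Enzyme-compound mixtures sat 15 min at room temperature, followed by a 5 min reaction with 15 nM final substrate and 10 min with AlphaScreen beads. Recombinant human Tdp1 was used at 1 nM final.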
* hit, by the source's call; u = inconclusive; x = no result given; [ ] = dose if it differs, or a comment. Rows were chosen to be rich in hits. Some 18% of all compounds tested hit in one or more screens of this group. Unless noted, calls follow the shape of the dose curve; as a rule, active = well fitted curve in the direction sought with a large enough effect; inconclusive = small, poorly fitted or top-dose-only effect, or another doubt; inactive = no such curve, though single readings can be large; an effect the other way counts as inactive or inconclusive. % is scaled to controls: 0 for no effect and ±100 for the full control effect.

SMILES | IL1B secr inh | TDP1 cell CPT | CtBP-E1A inh | DT40 TDP1 no CPT | Six1-Eya2 inh | TDP1 block
C/C(=N\Nc1nc(-c2cc(C)ccc2C)cs1)c1cc2c(ccc3ccccc32)oc1=O | 12 | u | 0 | 16µM* | -12 | 12%
CC(=O)c1ccc(-c2cnc3c(NC=O)cc(-c4ccc(S(C)(=O)=O)cc4)cn23)cc1 | -4 | 8.2µM* | -3 | 7.3µM* | -3 | x
COc1ccc(N2CCN(C(=O)c3nc(-c4ccc(Cl)cc4)n4c3CCCCC4)CC2)cc1 | x | u | x | 21µM* | x | 10%
Cn1c(N)c(C(=O)COC(=O)/C=C/c2ccccc2F)c(=O)n(C)c1=O | -9 | 5% | u | 5% | -20 | 0%
N#Cc1ccccc1NC(=O)CNc1cc(S(=O)(=O)N2CCOCC2)ccc1NCC1CCCO1 (stereo not given) | -7 | -3% | -20 | 0% | -8 | 0%
Cc1ccc(S(=O)(=O)CCSc2nc(C)cc(C(F)(F)F)c2C#N)cc1 | -101* | u | 24 | u | 24 | -3%
CSc1cccc(NC(=O)Cn2c3ncccc3c(=O)n2-c2ccc(C)cc2)c1 | x | u | x | 16µM* | x | -8%
C[C@H](NC(=O)c1nc[nH]c1C(=O)NCc1ccc(CNC(=O)OC(C)(C)C)cc1)C(=O)OC(C)(C)C | -10 | 18µM* | -5 | 16µM* | 8 | 10%
Cc1ccc(Cl)cc1-c1cc(C(=O)N2CCc3ccccc3C2)[nH]n1 | u | 16µM* | 2 | u | -7 | x
Cc1c(NS(=O)(=O)c2ccc(C(=O)NCc3ccccc3)cc2)c(=O)n(-c2ccccc2)n1C | 19 | -10% | 7 | u | 1 | 1%
O=C(N/N=C/c1c[nH]c2ccccc12)c1cc(-c2ccc(-c3ccccc3)cc2)n[nH]1 | 78 | u | -2 | u | -8 | 6%
CC(=O)Nc1ncc(Sc2ccc([N+](=O)[O-])cc2)s1 | 12 | 10% | -2 | 7% | 3 | x
CCN(CC)c1ccc(NC(=O)C2CCCN(S(=O)(=O)c3ccc4c(c3)oc(=O)n4C)C2)c(C)c1 (stereo not given) | x | 21µM* | x | 10µM* | x | -9%
CCn1c(SCC(=O)c2c[nH]c3ccccc23)nc2cc(S(=O)(=O)N3CCOCC3)ccc21 | -6 | 15µM* | 2 | 21µM* | -11 | 7%
CCN(CC)C(=O)C1CCN(S(=O)(=O)c2ccc3c(c2)CCCN3C(=O)C2CCC2)CC1 | 43 | 7.3µM* | 5 | u | 2 | 4%
COc1ccc(CS(=O)(=O)/C(Cl)=C(/Cl)C(=O)Nc2ccc(OC)nc2)cc1 | -120* | 0.58µM* | -17 | 0.58µM* | -14 | 1%
COc1ccccc1N1CCN(C(=O)c2ccc(S(=O)(=O)N3CCCC3)cc2)CC1 | 4 | u | 2 | 16µM* | -2 | 5%
COc1cc2c(cc1OC)-c1cc(Nc3cccc(F)c3)nc(=O)n1CC2 | -26 | 4% | -10 | u | -79* | x
CCCN(C)C1CN(Cc2cn(Cc3ccc(Cl)cc3)nn2)S(=O)(=O)C1 (stereo not given) | 9 | 3% | 4 | 1% | 0 | x
CCc1nc2c(OCc3ccc(Cl)cc3)cccn2c1N(C=O)Cc1ccccc1 | -14 | u | -9 | 23µM* | -18 | x
C=CCOc1ccc(CNn2cn[nH]c2=S)cc1 | 6 | -3% | -4 | -5% | -2 | 2%
O=c1oc(-c2cccs2)nc2c1cnn2-c1ccccc1 | -6 | u | 7 | u | -1 | 5%
CCOC(=O)C1=C(N)n2c(s/c(=C\c3cccs3)c2=O)=C(C(=O)OCC)C1c1cccs1 (stereo not given) | 43 | 4.1µM* | -2 | 6.5µM* | -15 | 0%
O=C1Nc2ccccc2C1=Nc1ccc(F)cc1 | -1 | -1% | 4 | 0% | 10 | x
CCOC(=O)[C@]12CCC=C1N(Cc1ccc3c(c1)OCO3)C(=O)[C@H](CC(=O)NCCc1ccccc1OC)C2 | 0 | u | 1 | u | -8 | x
SMILES | IL1B secr inh | TDP1 cell CPT | CtBP-E1A inh | DT40 TDP1 no CPT | Six1-Eya2 inh | TDP1 block
CCCSS/C(CCO)=C(\C)N(C=O)Cc1cnc(C)nc1N | x | 5.3µM* | x | 3µM* | x | x
Cc1cc(C)c(OCCOCCN2CCN(C)CC2)c(Cl)c1 | 1 | -28% | 12 | u | -5 | x
COc1ccc(-c2csc(NC(=O)CC(NC(C)=O)c3ccccc3)n2)cc1OC (stereo not given) | -27 | u | u | u | u | 79µM*
COC(=O)c1c(C(=O)OC)c2oc3ccccc3n2c1Cl | 10 | u | -24 | -2% | -20 | 3%
COc1cccc(C#Cc2c(CO)[nH]c3ccccc23)c1 | 19 | 18µM* | -3 | u | -5 | 2%
Cc1ccccc1NC(=O)c1c(NC(=O)c2ccccc2)sc2c1CCC2 | x | -1% | x | -11% | x | -3%[12.3 µM]
Cc1ccc(N2CCN(C3C(=O)Nc4ccccc4-n4nnnc43)CC2)cc1 (stereo not given) | 24 | -30% | 0 | u | -10 | x
CC(C)N(C(=O)N1CCC(c2nc(-c3ccncc3)no2)CC1)C(C)C | 0 | u | 5 | 18µM* | 1 | -2%
O=c1[nH]c(CCl)nc2cc(-c3ccc(F)cc3)sc12 | -102* | 5.2µM* | 11 | 4.1µM* | 7 | 4%[0.0935 µM]
Cc1ccc(CNC(C)(C)CO)cc1 | 16 | -3% | 1 | u | 12 | 1%
COc1cc(/C=N/NC(=O)c2cccc(S(=O)(=O)N3CCOCC3)c2)cc(OC)c1O | 8 | -24% | -16 | -10% | -5 | 0%
CN(C)S(=O)(=O)N(CC(=O)Nc1ccccc1)c1ccccc1 | -11 | 25% | -1 | -4% | 8 | 0%
COc1ccc(C2/C=C\CN(S(=O)(=O)/C=C/c3ccccc3)[C@H](Cc3ccccc3)C(=O)N2Cc2ccc(F)cc2)cc1 (stereo not given in full) | -8 | u | x | u | -8 | 5%
COc1cc(NC(C)CCc2ccccc2)cc(OC)c1OC (stereo not given) | -7 | 13µM* | -6 | 10µM* | -21 | 11%
Cc1ccc(NC(NC(=O)c2cccs2)C(Cl)(Cl)Cl)cc1C (stereo not given) | u | u | 0 | 18µM* | -3 | 5%
CCOc1ccc(C(=O)Nc2nnc(C(C)C)s2)cc1OCC | 2 | -21% | -1 | -20% | -2 | 3%
CN1CCN(C(=S)c2ccc(-c3cc(Cl)ccc3Cl)o2)CC1 | 0 | u | x | u | -11 | 8%
COc1ccc(C(CNC(=O)C(C)c2ccc3cc(OC)ccc3c2)N(C)C)cc1 (stereo not given) | -21 | -25% | -6 | u | 3 | 14%
Cc1noc(C)c1C(=O)Nc1cccc2ncccc12 | 7 | 7% | 0 | -21% | -4 | 11%
